# Experimental data from PubChem BioAssay (NCI).
# The panel holds about 83,000 compounds, 20% with a hit somewhere; the sample as a whole holds those more often.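 Cell lines were cultured in 96-well plates, exposed to a single compound concentration, and assessed for percent growth 48 hours later.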 A number with no mark means an inactive call. The source made the active and inactive calls. Rule for the calls: active = growth percent below 10; inactive = the rest.
# How the values were obtained:
# Assay in all cases: NCI-60 one-dose screen, 48 h (100 = growth as untreated, 0 = no growth, -100 = all killed)
# Details in all cases: 10 µM
# T-47D breast = test system: T-47D breast
# BT-549 breast = test system: BT-549 breast
# MDA-MB-435 melanoma = test system: MDA-MB-435 melanoma
# SW-620 colon = test system: SW-620 colon
# MCF7 breast = test system: MCF7 breast
# HCT-116 colon = test system: HCT-116 colon
# HCC-2998 colon = test system: HCC-2998 colon
# KM12 colon = test system: KM12 colon
SMILES,growth (T-47D breast),growth (BT-549 breast),growth (MDA-MB-435 melanoma),growth (SW-620 colon),growth (MCF7 breast),growth (HCT-116 colon),growth (HCC-2998 colon),growth (KM12 colon)
COc1ccc2oc(=O)cc(C3c4ccc([nH]4)C(c4cc(=O)oc5ccc(OC)cc45)c4ccc([nH]4)C(c4cc(=O)oc5ccc(OC)cc45)c4ccc([nH]4)C(c4cc(=O)oc5ccc(OC)cc45)c4ccc3[nH]4)c2c1 (configuration not stated),-28.7% (active),-73.8% (active),1.62% (active),-64.1% (active),-29.7% (active),-70.4% (active),30.5%,1.11% (active)
Cc1[nH]nc2c(=S)[nH]c(=O)[nH]c12,104%,98.1%,102%,103%,94%,105%,106%,107%
O=C(Nc1cccc(C(F)(F)F)c1)C(Cl)Cl,87.9%,102%,103%,104%,90.2%,98.1%,105%,94.8%
COc1cc(-c2n/c(=C\c3c(O)[nH]c4ccccc34)cc3c2=Nc2ccccc2-3)cc(OC)c1OC,51.7%,6.59% (active),-7.06% (active),33.4%,3.28% (active),3.38% (active),-20.4% (active),5.99% (active)
O=S(=O)(NC1c2ccccc2Oc2ccccc21)c1cc(Cl)ccc1Cl,74.1%,91.1%,105%,87.5%,91.9%,90.4%,99.1%,102%
O=C(O)c1ccc(CNc2ccc(C(=O)CCl)cc2)cc1,58.1%,96.4%,87.7%,93.4%,32.4%,80.8%,127%,101%
COc1ccc2nc(-c3ccccc3)cc(C(C)=O)c2c1,69.5%,93.6%,98%,99.9%,72.6%,91.2%,107%,103%
CCCCCCCCCCN=C(c1ccc(N(C)C)cc1)c1ccc(N(C)C)cc1,20.7%,38.1%,-14.2% (active),16.8%,11.9%,15.3%,52.6%,27.8%
CCOC(=O)/C(C#N)=C(/C)C1CC1,103%,107%,106%,108%,101%,110%,112%,106%
CS(=O)(=O)Nc1ccc(Nc2c3ccccc3nc3cc(Cl)ccc23)cc1,26.9%,52.4%,54.1%,30.4%,18.6%,16.5%,42.6%,48.2%
CCN(CC)CCOC(=O)c1ccc(N=Nc2ccc(O)c(OC)c2)cc1,86.6%,101%,103%,103%,95.6%,93.9%,103%,103%
C=CCOc1ccc2c(c1)CC[C@@H]1[C@@H]2CC[C@]2(C)C(=O)/C(=N/O)C[C@@H]12,22.7%,28.6%,61.6%,42.5%,44.2%,12.2%,27%,61.6%
CCN(CC)CC(O)CNc1ccnc2cc(Cl)c(Cl)cc12 (configuration not stated),93.1%,88.9%,96.8%,97.3%,79.5%,64.2%,102%,94.2%
COc1ccc2nc(C)cc(Nc3ccc(Cl)cc3)c2c1,102%,103%,108%,106%,89%,101%,107%,107%
